Experimental data published in PubChem BioAssay AID1159580 (chemical genetic matrix, 2015).
Screen size: about 5,500 compounds; about 2,000 (36%) were called active. Not shown: some 18% with an inconclusive outcome. Cut-off read from the data, not from the text of the source: active = normalized growth mostly below about 0.91 (no sharp cut-off); inconclusive = no clear call, values can overlap the other calls; inactive = mostly above about 0.92. The list shows a part of the results.

Assay: chemical genetic growth profiling, strain panel (AID 1159580);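 note: tested at 20 µM; growth read once vehicle control cultures reached saturation at 30 °C; 1 = growth at the plate median or of vehicle wells; lower values mean less growth of the strain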
Details: growth OD

Measured: normalized growth

NC(=O)N1c2ccccc2CC(=O)c2ccccc21
inactive: S. cerevisiae deletion strains, locus YKL009W, strain mrt4, hits give low values 1.01 | S. cerevisiae deletion strains, locus YKL068W, hits give low values 0.994 | S. cerevisiae deletion strains, locus YKL085W, strain MDH1 (second series), hits give low values 1.02 | S. cerevisiae deletion strains, locus YKL085W, strain MDH1, hits give low values 1.02 | S. cerevisiae deletion strains, locus YKL160W, strain elf1, hits give low values 1.05 | S. cerevisiae deletion strains, locus YKL190W, strain CNB1, hits give low values 1 | S. cerevisiae deletion strains, locus YKR001C, strain vps1, hits give low values 0.969 | S. cerevisiae deletion strains, locus YKR026C, strain gcn3, hits give low values 0.972 | S. cerevisiae deletion strains, locus YKR091W, strain srl3, hits give low values 0.989 | S. cerevisiae deletion strains, locus YLL001W, strain dnm1, hits give low values 0.969 | S. cerevisiae deletion strains, locus YLL026W, hits give low values 0.988 | S. cerevisiae deletion strains, locus YLL041C, strain sdh2, hits give low values 0.982 | S. cerevisiae deletion strains, locus YLR027C, strain aat2, hits give low values 0.999 | S. cerevisiae deletion strains, locus YLR039C, strain RIC1, hits give low values 0.972 | S. cerevisiae deletion strains, locus YLR058C, strain SHM2, hits give low values 0.988 | S. cerevisiae deletion strains, locus YLR102C, strain apc9, hits give low values 0.979 | S. cerevisiae deletion strains, locus YLR113W, strain HOG1, hits give low values 0.96 | S. cerevisiae deletion strains, locus YLR221C, strain rsa3, hits give low values 0.962 | S. cerevisiae deletion strains, locus YLR258W, strain gsy2, hits give low values 1.01 | S. cerevisiae deletion strains, locus YLR262C, strain YPT6 (second series), hits give low values 1.01 | S. cerevisiae deletion strains, locus YLR262C, strain YPT6, hits give low values 1.01 | S. cerevisiae deletion strains, locus YLR268W, strain sec22, hits give low values 1 | S. cerevisiae deletion strains, locus YLR320W, strain mms22, hits give low values 0.945 | S. cerevisiae deletion strains, locus YLR330W, strain CHS5, hits give low values 0.989 | S. cerevisiae deletion strains, locus YLR342W, strain FKS1 (second series), hits give low values 0.949 | S. cerevisiae deletion strains, locus YLR342W, strain FKS1, hits give low values 0.998 | S. cerevisiae deletion strains, locus YLR357W, strain rsc2, hits give low values 0.993 | S. cerevisiae deletion strains, locus YLR370C, strain arc18, hits give low values 1 | S. cerevisiae deletion strains, locus YLR371W, strain rom2, hits give low values 0.969 | S. cerevisiae deletion strains, locus YLR384C, strain iki3, hits give low values 0.983 | S. cerevisiae deletion strains, locus YLR418C, strain cdc73, hits give low values 1.01 | S. cerevisiae deletion strains, locus YML016C, strain PPZ1, hits give low values 0.985 | S. cerevisiae deletion strains, locus YML032C, strain rad52, hits give low values 0.96 | S. cerevisiae deletion strains, locus YML120C, strain ndi1, hits give low values 0.949 | S. cerevisiae deletion strains, locus YML124C, strain tub3, hits give low values 0.979 | S. cerevisiae deletion strains, locus YMR058W, strain fet3, hits give low values 0.978 | S. cerevisiae deletion strains, locus YMR078C, strain ctf18, hits give low values 0.973 | S. cerevisiae deletion strains, locus YMR125W, strain sto1, hits give low values 0.971 | S. cerevisiae deletion strains, locus YMR129W, hits give low values 0.992 | S. cerevisiae deletion strains, locus YMR205C, strain PFK2, hits give low values 0.96 | S. cerevisiae deletion strains, locus YMR223W, strain ubp8, hits give low values 0.962 | S. cerevisiae deletion strains, locus YMR231W, strain pep5, hits give low values 0.971 | S. cerevisiae deletion strains, locus YMR263W, strain SAP30, hits give low values 1.02 | S. cerevisiae deletion strains, locus YMR307W, strain GAS1, hits give low values 0.881 | S. cerevisiae deletion strains, locus YNL067W, strain RPL9B, hits give low values 1.02 | S. cerevisiae deletion strains, locus YNL071W, strain lat1, hits give low values 0.979 | S. cerevisiae deletion strains, locus YNL128W, strain TEP1, hits give low values 1.01 | S. cerevisiae deletion strains, locus YNL153C, strain GIM3, hits give low values 1.02 | S. cerevisiae deletion strains, locus YNL183C, strain NPR1, hits give low values 0.943 | S. cerevisiae deletion strains, locus YNL209W, strain ssb2, hits give low values 0.988 | S. cerevisiae deletion strains, locus YNL233W, strain BNI4, hits give low values 1 | S. cerevisiae deletion strains, locus YNL248C, strain rpa49, hits give low values 0.997 | S. cerevisiae deletion strains, locus YNL250W, strain rad50, hits give low values 0.99 | S. cerevisiae deletion strains, locus YNL271C, strain bni1, hits give low values 0.974 | S. cerevisiae deletion strains, locus YNL298W, strain CLA4, hits give low values 0.974 | S. cerevisiae deletion strains, locus YNL307C, strain MCK1, hits give low values 0.96 | S. cerevisiae deletion strains, locus YNL322C, strain KRE1 (second series), hits give low values 0.986 | S. cerevisiae deletion strains, locus YNL322C, strain KRE1, hits give low values 0.998 | S. cerevisiae deletion strains, locus YNR049C, strain mso1, hits give low values 0.991 | S. cerevisiae deletion strains, locus YNR052C, strain pop2, hits give low values 0.962 | S. cerevisiae deletion strains, locus YOL006C, strain TOP1, hits give low values 1.03 | S. cerevisiae deletion strains, locus YOL012C, strain htz1 0.873 | S. cerevisiae deletion strains, locus YOL147C, strain pex11, hits give low values 0.991 | S. cerevisiae deletion strains, locus YOR001W, strain rrp6, hits give low values 0.949 | S. cerevisiae deletion strains, locus YOR061W, strain CKA2, hits give low values 0.994 | S. cerevisiae deletion strains, locus YOR069W, strain VPS5, hits give low values 0.975 | S. cerevisiae deletion strains, locus YOR070C, strain gyp1, hits give low values 1 | S. cerevisiae deletion strains, locus YOR080W, strain dia2, hits give low values 1 | S. cerevisiae deletion strains, locus YOR083W, strain WHI5, hits give low values 0.99 | S. cerevisiae deletion strains, locus YOR106W, strain vam3, hits give low values 1.03 | S. cerevisiae deletion strains, locus YOR136W, strain idh2, hits give low values 0.98 | S. cerevisiae deletion strains, locus YOR144C, strain elg1, hits give low values 0.986 | S. cerevisiae deletion strains, locus YOR184W, strain ser1, hits give low values 0.951 | S. cerevisiae deletion strains, locus YOR231W, strain MKK1, hits give low values 0.999 | S. cerevisiae deletion strains, locus YOR265W, strain rbl2, hits give low values 0.996 | S. cerevisiae deletion strains, locus YOR270C, strain vph1, hits give low values 0.929 | S. cerevisiae deletion strains, locus YOR290C, strain snf2, hits give low values 1.02 | S. cerevisiae deletion strains, locus YOR316C, strain cot1, hits give low values 0.983 | S. cerevisiae deletion strains, locus YPL051W, strain arl3, hits give low values 1.04 | S. cerevisiae deletion strains, locus YPL055C, strain LGE1, hits give low values 1.03 | S. cerevisiae deletion strains, locus YPL078C, strain atp4, hits give low values 1.01 | S. cerevisiae deletion strains, locus YPL106C, strain sse1, hits give low values 1.01 | S. cerevisiae deletion strains, locus YPL240C, strain hsp82, hits give low values 0.986 | S. cerevisiae deletion strains, locus YPL241C, strain CIN2, hits give low values 0.996 | S. cerevisiae deletion strains, locus YPL256C, strain CLN2, hits give low values 0.992 | S. cerevisiae deletion strains, locus YPR119W, strain clb2, hits give low values 0.997 | S. cerevisiae deletion strains, locus YPR141C, strain kar3, hits give low values 0.987 | S. cerevisiae deletion strains, locus YPR163C, strain tif3, hits give low values 0.983 | S. cerevisiae deletion strains, locus YPR167C, strain met16, hits give low values 0.979 | S. cerevisiae deletion strains, strain wtn01, hits give low values 0.999 | S. cerevisiae strains, strain wild type, hits give low values 0.989
